The panel holds about 79,000 compounds, 15% with a hit somewhere; the sample as a whole holds those more often. The source made the active and inactive calls. No stated cut-off is given here; in the data, active means growth inhibition above about 70%; inactive means the rest.
Test: NCI Yeast Anticancer Drug Screen. Data for the rad50 strain (AID 155);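 further: 0% = growth of vehicle-only cultures of the same strain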
Details: S. cerevisiae rad50 strain growth inhibition; at 50.0 µM (retest, dose inferred, filed as 5.0); hits give high values
Procedure, shortened: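 Yeast carrying a defined DNA repair defect were exposed to test compounds, and growth was compared with vehicle-treated controls to give percent inhibition.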

Compound	growth inhibition
CCCCCCCCCCCCCCCC1=NCCN1C	99% (active)
C=CCNC(=O)c1ccccc1C(=O)O	28% (inactive)
O=C(Nc1ccc(Cl)cc1Cl)OC(Cn1cncn1)c1ccc(Cl)cc1Cl (stereo not given)	71% (active)
CC1=C(C)CC2C(=O)C(C(O)CC(C)C)=CC(=O)C2C1 (stereo not given)	91% (active)
BrCc1ccccc1C[P+](c1ccccc1)(c1ccccc1)c1ccccc1	98% (active)
Cc1cn(C(C#N)=C(C#N)C#N)c2ccccc12	25% (inactive)
O=C1OCCCOC(=O)c2cc(ccc2O)OCC#CC#CCOc2ccc(O)c1c2	-6% (inactive)
O=[N+]([O-])c1cc2ccc(O)cc2c2ccccc12	89% (active)
COc1cc2c(oc(=O)c3cc(C)cc(OC)c32)c2c(C3OC(C)C(O)C(C)(O)C3O)ccc(O)c12 (stereo not given)	96% (active)
Oc1c(Cl)cc(Cl)c(Cc2c(Cl)cc(Cl)c(O)c2Cl)c1Cl	97% (active)
N#CI1OC(C(F)(F)F)(C(F)(F)F)c2ccccc21	98% (active)
c1ccc2c(c1)[nH]c1c[n+]3c(c[n+]12)[nH]c1ccccc13	53% (inactive)
CC1Cc2cc(O)c(O)cc2-c2cc(O)c(O)cc2CC1C (stereo not given)	86% (active)
COc1ccc(C2c3cc4c(cc3OC(C)(O)C2C)OCO4)cc1 (stereo not given)	94% (active)
Cc1ccc(C2(O)CC(c3ccc([N+](=O)[O-])o3)=NN2C(=O)COc2ccc(Cl)cc2)cc1 (stereo not given)	46% (inactive)
CCO[Si](CC)(OCC)OCC	2% (inactive)
C/C=C(/CCC1NCCC2c3ccccc3NC12)[Si](C)(C)C (stereo not given)	8% (inactive)
O=C(CBr)N1c2ccccc2Sc2ccc3ccccc3c21	99% (active)
CC(C)(C)CC(C)(C)N[P+](NC(C)(C)CC(C)(C)C)(NC(C)(C)CC(C)(C)C)NC(C)(C)CC(C)(C)C	98% (active)
COc1ccc(/C=C/c2ccnnc2)c(OC)c1OC	6% (inactive)

Compound	growth inhibition
O=Cc1cc(-c2ccccc2)n(-c2ccccc2)c1-c1ccccc1	18% (inactive)
CC(=O)Oc1ccc(/C=C/c2ccncc2)cc1	-78% (inactive)
OC(c1ccccc1)(c1ccccc1)c1ccc[cH-]1.OC(c1ccccc1)(c1ccccc1)c1ccc[cH-]1.[Fe+2]	-5% (inactive)
O=C1C=CC(=O)N1c1ccc(Cl)cc1Br	42% (inactive)
Cc1c(N)nc(C2CC(=O)N2CC(N)C(N)=O)nc1C(=O)NC(C(=O)NC(C)C(O)C(C)C(=O)NC(C(=O)NCCc1nc(-c2nc(C(=O)NCCNCC(C)O)cs2)cs1)C(C)O)C(OC1OC(CO)C(O)C(O)C1OC1OC(CO)C(O)C(OC(N)=O)C1O)c1cnc[nH]1 (stereo not given)	97% (active)
CNC(=S)/N=c1/sc([N+](=O)[O-])c(C)n1C	-4% (inactive)
O=c1c2ccccc2ncn1Cc1ccccc1[N+](=O)[O-]	14% (inactive)
Cc1nn(C(=O)c2ccncc2)c(C)c1N=Nc1ccccc1[N+](=O)[O-]	96% (active)
CCC[CH2][Ge]([CH2]CCC)([CH2]CCC)[O]C(=O)C(OC(C)=O)c1ccccc1 (stereo not given)	95% (active)
Nc1ccc2c(c1)[nH]c(=O)c1cc(Cl)c(Cl)cc12	94% (active)
CCCCCCCCCCCCSC1=C(N)C(=O)c2ccccc2C1=O	2% (inactive)
CCC(C)(C)c1ccc(OCCO)c([N+](=O)[O-])c1	70% (active)
C/C(=N/O)c1cccc(C(F)(F)F)c1	-146% (inactive)
CCCCCCN(S(=O)(=O)c1ccc([N+](=O)[O-])cc1)S(=O)(=O)c1ccc([N+](=O)[O-])cc1	48% (inactive)
N#CC1=C(N)OC(c2ccccc2)=C(C#N)C1c1ccccc1[N+](=O)[O-] (stereo not given)	5% (inactive)
COC1CCCCC1C(=O)C(C#N)C1CCCCC1C1CCCCC1 (stereo not given)	-2% (inactive)
COCCOC1=C(Cl)C(=O)c2c(O)ccc(O)c2C1=O	98% (active)
NC(CSSCC(N)C(=O)Nc1ccc2ccccc2c1)C(=O)Nc1ccc2ccccc2c1 (stereo not given)	98% (active)
CSc1c(S(C)=O)c2ccccc2n1C (stereo not given)	17% (inactive)
CCCCCCCCCCCCCCCCNCCCCCCCC(=O)O	64% (inactive)

Same assay, conditions: S. cerevisiae rad50 strain growth inhibition; at 50.0 µM; hits give high values

Compound	growth inhibition
CCCCCCCCCCCCCCCC1=NCCN1C	99.1% (active)
C=CCNC(=O)c1ccccc1C(=O)O	63.2% (inactive)
O=C(Nc1ccc(Cl)cc1Cl)OC(Cn1cncn1)c1ccc(Cl)cc1Cl (stereo not given)	91.2% (active)
CC1=C(C)CC2C(=O)C(C(O)CC(C)C)=CC(=O)C2C1 (stereo not given)	97.8% (active)
BrCc1ccccc1C[P+](c1ccccc1)(c1ccccc1)c1ccccc1	89.5% (active)
Cc1cn(C(C#N)=C(C#N)C#N)c2ccccc12	14.4% (inactive)
O=C1OCCCOC(=O)c2cc(ccc2O)OCC#CC#CCOc2ccc(O)c1c2	12.6% (inactive)
O=[N+]([O-])c1cc2ccc(O)cc2c2ccccc12	93.5% (active)
COc1cc2c(oc(=O)c3cc(C)cc(OC)c32)c2c(C3OC(C)C(O)C(C)(O)C3O)ccc(O)c12 (stereo not given)	90.2% (active)
Oc1c(Cl)cc(Cl)c(Cc2c(Cl)cc(Cl)c(O)c2Cl)c1Cl	65.8% (inactive)
N#CI1OC(C(F)(F)F)(C(F)(F)F)c2ccccc21	45.2% (inactive)
c1ccc2c(c1)[nH]c1c[n+]3c(c[n+]12)[nH]c1ccccc13	71.6% (active)
CC1Cc2cc(O)c(O)cc2-c2cc(O)c(O)cc2CC1C (stereo not given)	72.1% (active)
COc1ccc(C2c3cc4c(cc3OC(C)(O)C2C)OCO4)cc1 (stereo not given)	98.8% (active)
Cc1ccc(C2(O)CC(c3ccc([N+](=O)[O-])o3)=NN2C(=O)COc2ccc(Cl)cc2)cc1 (stereo not given)	6.1% (inactive)
CCO[Si](CC)(OCC)OCC	27.1% (inactive)
C/C=C(/CCC1NCCC2c3ccccc3NC12)[Si](C)(C)C (stereo not given)	10.2% (inactive)
O=C(CBr)N1c2ccccc2Sc2ccc3ccccc3c21	90.5% (active)
CC(C)(C)CC(C)(C)N[P+](NC(C)(C)CC(C)(C)C)(NC(C)(C)CC(C)(C)C)NC(C)(C)CC(C)(C)C	83.2% (active)
COc1ccc(/C=C/c2ccnnc2)c(OC)c1OC	53.2% (inactive)

Compound	growth inhibition
O=Cc1cc(-c2ccccc2)n(-c2ccccc2)c1-c1ccccc1	64.3% (inactive)
CC(=O)Oc1ccc(/C=C/c2ccncc2)cc1	67.8% (inactive)
OC(c1ccccc1)(c1ccccc1)c1ccc[cH-]1.OC(c1ccccc1)(c1ccccc1)c1ccc[cH-]1.[Fe+2]	-0.6% (inactive)
O=C1C=CC(=O)N1c1ccc(Cl)cc1Br	93.3% (active)
Cc1c(N)nc(C2CC(=O)N2CC(N)C(N)=O)nc1C(=O)NC(C(=O)NC(C)C(O)C(C)C(=O)NC(C(=O)NCCc1nc(-c2nc(C(=O)NCCNCC(C)O)cs2)cs1)C(C)O)C(OC1OC(CO)C(O)C(O)C1OC1OC(CO)C(O)C(OC(N)=O)C1O)c1cnc[nH]1 (stereo not given)	92.7% (active)
CNC(=S)/N=c1/sc([N+](=O)[O-])c(C)n1C	65.5% (inactive)
O=c1c2ccccc2ncn1Cc1ccccc1[N+](=O)[O-]	-31.8% (inactive)
Cc1nn(C(=O)c2ccncc2)c(C)c1N=Nc1ccccc1[N+](=O)[O-]	61.3% (inactive)
CCC[CH2][Ge]([CH2]CCC)([CH2]CCC)[O]C(=O)C(OC(C)=O)c1ccccc1 (stereo not given)	78% (active)
Nc1ccc2c(c1)[nH]c(=O)c1cc(Cl)c(Cl)cc12	96.3% (active)
CCCCCCCCCCCCSC1=C(N)C(=O)c2ccccc2C1=O	8.35% (inactive)
CCC(C)(C)c1ccc(OCCO)c([N+](=O)[O-])c1	77.3% (active)
C/C(=N/O)c1cccc(C(F)(F)F)c1	7.15% (inactive)
CCCCCCN(S(=O)(=O)c1ccc([N+](=O)[O-])cc1)S(=O)(=O)c1ccc([N+](=O)[O-])cc1	66.8% (inactive)
N#CC1=C(N)OC(c2ccccc2)=C(C#N)C1c1ccccc1[N+](=O)[O-] (stereo not given)	-8.2% (inactive)
COC1CCCCC1C(=O)C(C#N)C1CCCCC1C1CCCCC1 (stereo not given)	96% (active)
COCCOC1=C(Cl)C(=O)c2c(O)ccc(O)c2C1=O	90.5% (active)
NC(CSSCC(N)C(=O)Nc1ccc2ccccc2c1)C(=O)Nc1ccc2ccccc2c1 (stereo not given)	88.6% (active)
CSc1c(S(C)=O)c2ccccc2n1C (stereo not given)	-20.6% (inactive)
CCCCCCCCCCCCCCCCNCCCCCCCC(=O)O	75% (active)
